# Measured values reported in PubChem BioAssay (NCATS).
# Results filed as inconclusive are left out. Where a call stands in place of a potency, no number is given. Active and inactive are the calls of the source. Unless noted, the call rests on the fitted dose curve; in most records, active means well fitted curve in the direction sought with a large enough effect; inconclusive means small, poorly fitted or top-dose-only effect, or another doubt; inactive means no such curve, though single readings can be large; an effect the other way counts as inactive or inconclusive.
# Columns and labels:
# [1] = Primary qHTS for small molecule stabilizers of the endoplasmic reticulum resident proteome: Secreted ER Calcium Modulated Protein (SERCaMP) assay (AID 1508630)
# Outline: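 GLuc-SERCaMP-expressing SH-SY5Y cells, pretreated 16 h with compound, are challenged with thapsigargin to empty ER calcium stores; after 4 h, coelenterazine is added directly to the medium and luminescence is imaged.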
# [2] = molecular target: Lysosomal acid glucosylceramidase (Homo sapiens) (UniProt P04062); test: Glucocerebrosidase-p2 (AID 348; in the data active means potency below about 10 µM; further: potency means the concentration at half of the fitted maximal effect); settings: purified GBA, blue fluorogenic substrate, 40 min
# Lysosomal acid glucosylceramidase (Homo sapiens), sequence (P04062 whole entry, looked up): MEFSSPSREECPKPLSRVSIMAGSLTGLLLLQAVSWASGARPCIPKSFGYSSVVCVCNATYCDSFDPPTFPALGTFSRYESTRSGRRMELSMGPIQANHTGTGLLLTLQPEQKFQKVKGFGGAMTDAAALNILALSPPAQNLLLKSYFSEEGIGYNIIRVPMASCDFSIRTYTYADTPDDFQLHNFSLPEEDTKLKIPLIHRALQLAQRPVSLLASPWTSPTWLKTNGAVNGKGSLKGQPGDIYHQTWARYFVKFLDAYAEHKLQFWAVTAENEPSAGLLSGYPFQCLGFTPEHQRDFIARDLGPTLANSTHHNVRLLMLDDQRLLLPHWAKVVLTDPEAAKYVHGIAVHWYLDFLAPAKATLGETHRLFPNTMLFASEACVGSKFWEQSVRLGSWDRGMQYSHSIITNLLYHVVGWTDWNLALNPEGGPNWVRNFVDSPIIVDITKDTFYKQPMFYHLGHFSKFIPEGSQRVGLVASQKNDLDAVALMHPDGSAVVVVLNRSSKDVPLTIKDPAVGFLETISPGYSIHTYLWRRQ
# Outline: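 Compounds titrated from 0.6 nM upwards against 0.2 nM enzyme in pH 5.9 citric acid/KH2PO4, taurocholate, tween-20; blue fluorogenic substrate 80 uM, 40 min room temperature, stopped and read Ex 365/Em 440 for AC50.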
# [3] = AP1 Signaling Pathway (AID 357; active means well fitted curve in either direction with a large enough effect, not every such curve was filed as active); settings: ME-180 AP-1-bla reporter, EGF-induced, beta-lactamase ratio, 5 h; at 7.69 µM (top of the series) unless noted
# Outline: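 AP-1-bla ME-180 cells with beta-lactamase reporter under AP-1 response element, stimulated with EC50 EGF; compounds titrated, 5 hours at 37 degrees Celsius. CCF4 read at 460/530 nm ratio; positive and negative modulators judged by AC50.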
# [4] = molecular target: Cytochrome P450 1A2 (Homo sapiens) (UniProt P05177); test: p450-cyp1a2 (AID 410; calls by dose curve)
# Cytochrome P450 1A2 (Homo sapiens), sequence (P05177 whole entry, looked up): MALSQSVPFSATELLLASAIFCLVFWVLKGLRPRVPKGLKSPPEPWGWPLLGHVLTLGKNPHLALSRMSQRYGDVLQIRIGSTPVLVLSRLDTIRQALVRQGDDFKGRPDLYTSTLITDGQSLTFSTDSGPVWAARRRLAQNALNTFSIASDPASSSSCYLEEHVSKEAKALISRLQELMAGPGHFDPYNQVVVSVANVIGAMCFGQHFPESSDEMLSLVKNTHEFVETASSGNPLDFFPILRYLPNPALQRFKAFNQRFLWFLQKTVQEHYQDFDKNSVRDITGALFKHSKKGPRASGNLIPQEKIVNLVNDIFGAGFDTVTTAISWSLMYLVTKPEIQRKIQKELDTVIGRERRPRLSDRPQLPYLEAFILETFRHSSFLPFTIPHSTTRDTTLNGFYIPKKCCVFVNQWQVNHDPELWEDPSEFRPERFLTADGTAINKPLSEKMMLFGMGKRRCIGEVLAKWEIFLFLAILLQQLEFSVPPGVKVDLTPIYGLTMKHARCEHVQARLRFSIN
# Outline: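 Luminescent readout of luciferin formed from Luciferin-ME by human CYP1A2; data normalized against complete inhibition by 57 uM furafylline. Enzyme 20nM, substrate 100uM at Km, 100mM KPO4 buffer, 60 min reaction at room temperature.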
# [5] = NFAT Signaling Pathway (AID 444; active means well fitted curve in either direction with a large enough effect, not every such curve was filed as active;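 further: carbachol stimulus at about its EC50 of 1 µM final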); settings: Jurkat NFAT-bla M1, carbachol, beta-lactamase ratio, 5 h; at 7.69 µM (top of the series) unless noted
# Outline: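 Read-out: CCF4 FRET ratio (460 nm/530 nm) after 1 h RT dye loading, used for %activity and AC50 from titration series. Cells: Jurkat NFAT-β-lactamase/M1 line, treated with compound plus 1 uM carbachol for 5 h, 37 °C.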
# [6] = molecular target: Glucocorticoid receptor (Homo sapiens) (UniProt P04150); test: GR-EFC Redistribution (AID 451; calls by dose curve; further: potency means the concentration at half of the fitted maximal effect); settings: CHO-K1 GR-EFC translocation, beta-gal luminescence, 2 h
# Glucocorticoid receptor (Homo sapiens), sequence (P04150 whole entry, looked up, the tested form may be a part): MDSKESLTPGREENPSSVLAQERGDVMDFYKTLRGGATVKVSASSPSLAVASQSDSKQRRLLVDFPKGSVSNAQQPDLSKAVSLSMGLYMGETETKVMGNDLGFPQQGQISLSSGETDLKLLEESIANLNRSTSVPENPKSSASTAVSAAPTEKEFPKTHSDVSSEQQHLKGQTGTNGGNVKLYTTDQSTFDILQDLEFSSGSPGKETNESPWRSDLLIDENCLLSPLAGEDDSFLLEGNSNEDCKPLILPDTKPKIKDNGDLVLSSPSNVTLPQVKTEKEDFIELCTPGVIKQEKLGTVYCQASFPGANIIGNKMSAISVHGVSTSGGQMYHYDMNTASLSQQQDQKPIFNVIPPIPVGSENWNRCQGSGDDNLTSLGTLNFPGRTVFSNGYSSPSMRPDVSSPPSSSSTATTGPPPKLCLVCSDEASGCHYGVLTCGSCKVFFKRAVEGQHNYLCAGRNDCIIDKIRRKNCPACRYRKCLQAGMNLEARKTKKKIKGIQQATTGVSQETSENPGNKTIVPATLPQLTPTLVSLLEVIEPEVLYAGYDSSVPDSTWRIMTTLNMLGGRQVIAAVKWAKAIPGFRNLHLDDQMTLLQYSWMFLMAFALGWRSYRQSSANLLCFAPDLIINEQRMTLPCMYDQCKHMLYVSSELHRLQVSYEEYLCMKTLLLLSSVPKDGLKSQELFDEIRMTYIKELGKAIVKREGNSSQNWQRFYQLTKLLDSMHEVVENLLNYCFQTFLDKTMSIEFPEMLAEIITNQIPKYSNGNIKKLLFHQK
# Outline: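 Translocation of GR-ED fusion to nuclear EA restores b-gal, read by luminescence after 1 h room-temperature detection. Engineered CHO-K1 biosensor cells, 1,000/well, exposed 2 h at 37 C to titrations up to 46 uM final.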
# [7] = molecular target: 3',5'-cyclic-AMP phosphodiesterase 4B (Homo sapiens) (UniProt Q07343); test: qHTS Assay for Inhibitors of PDE-IV (AID 607; active means well fitted activation curve with a large enough effect in the main read-out, with a control signal flat, not every such curve was filed as active)
# 3',5'-cyclic-AMP phosphodiesterase 4B (Homo sapiens), sequence (Q07343 whole entry, looked up): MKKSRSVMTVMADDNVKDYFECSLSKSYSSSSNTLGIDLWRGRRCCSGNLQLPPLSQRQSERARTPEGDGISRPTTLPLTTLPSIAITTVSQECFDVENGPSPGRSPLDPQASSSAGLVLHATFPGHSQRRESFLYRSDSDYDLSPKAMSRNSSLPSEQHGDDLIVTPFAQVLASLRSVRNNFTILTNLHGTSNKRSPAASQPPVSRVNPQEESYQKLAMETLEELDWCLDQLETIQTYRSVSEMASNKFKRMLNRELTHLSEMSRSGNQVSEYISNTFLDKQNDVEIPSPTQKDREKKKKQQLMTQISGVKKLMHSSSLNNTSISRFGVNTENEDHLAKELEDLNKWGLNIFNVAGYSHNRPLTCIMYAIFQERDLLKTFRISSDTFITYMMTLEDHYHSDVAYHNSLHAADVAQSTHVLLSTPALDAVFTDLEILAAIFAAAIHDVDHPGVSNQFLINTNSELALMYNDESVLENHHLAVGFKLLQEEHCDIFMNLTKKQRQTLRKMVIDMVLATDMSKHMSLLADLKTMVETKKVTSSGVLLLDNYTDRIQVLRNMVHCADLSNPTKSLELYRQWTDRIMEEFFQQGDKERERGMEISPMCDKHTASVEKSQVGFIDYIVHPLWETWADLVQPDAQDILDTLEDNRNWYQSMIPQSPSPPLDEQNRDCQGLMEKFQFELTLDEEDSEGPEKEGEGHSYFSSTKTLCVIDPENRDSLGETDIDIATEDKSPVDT
# Outline: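 ACTOne HEK293 cells carry a modified cAMP-gated CNG channel and express endogenous PDE4; plated 1000 cells/well, compounds up to 22.9 uM final. Membrane-potential dye fluorescence (ex 535/em 590) was read; parental cells received 10 uM forskolin + 100 uM RO 20-1724.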
# [8] = qHTS Assay for Lipid Storage Modulators (AID 1519; calls by dose curve); settings: Drosophila S3 cells, BODIPY lipid droplet/cell ratio, laser cytometry, cells loaded with oleic acid; for activity change, negative = inhibition: at 57.5 µM (top of the series)
# Outline: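 Cells seeded at 5,000 per well were treated with compounds over a concentration series and loaded with oleic acid (400 uM, as added). Lipid droplet fluorescence (488 nm excitation, 500-530 nm channel) was read by laser-scanning cytometry and normalized to 20 uM Triacsin C.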
# [9] = molecular target: Rap guanine nucleotide exchange factor 3 (Homo sapiens) (UniProt O95398); test: Confirmatory qHTS for antagonist of cAMP-regulated guanine nucleotide exchange factor 3 (EPAC1) (AID 1645880); further: nearly all actives have a fitted effect of over 55% in size
# Rap guanine nucleotide exchange factor 3 (Homo sapiens), sequence (O95398 whole entry, looked up): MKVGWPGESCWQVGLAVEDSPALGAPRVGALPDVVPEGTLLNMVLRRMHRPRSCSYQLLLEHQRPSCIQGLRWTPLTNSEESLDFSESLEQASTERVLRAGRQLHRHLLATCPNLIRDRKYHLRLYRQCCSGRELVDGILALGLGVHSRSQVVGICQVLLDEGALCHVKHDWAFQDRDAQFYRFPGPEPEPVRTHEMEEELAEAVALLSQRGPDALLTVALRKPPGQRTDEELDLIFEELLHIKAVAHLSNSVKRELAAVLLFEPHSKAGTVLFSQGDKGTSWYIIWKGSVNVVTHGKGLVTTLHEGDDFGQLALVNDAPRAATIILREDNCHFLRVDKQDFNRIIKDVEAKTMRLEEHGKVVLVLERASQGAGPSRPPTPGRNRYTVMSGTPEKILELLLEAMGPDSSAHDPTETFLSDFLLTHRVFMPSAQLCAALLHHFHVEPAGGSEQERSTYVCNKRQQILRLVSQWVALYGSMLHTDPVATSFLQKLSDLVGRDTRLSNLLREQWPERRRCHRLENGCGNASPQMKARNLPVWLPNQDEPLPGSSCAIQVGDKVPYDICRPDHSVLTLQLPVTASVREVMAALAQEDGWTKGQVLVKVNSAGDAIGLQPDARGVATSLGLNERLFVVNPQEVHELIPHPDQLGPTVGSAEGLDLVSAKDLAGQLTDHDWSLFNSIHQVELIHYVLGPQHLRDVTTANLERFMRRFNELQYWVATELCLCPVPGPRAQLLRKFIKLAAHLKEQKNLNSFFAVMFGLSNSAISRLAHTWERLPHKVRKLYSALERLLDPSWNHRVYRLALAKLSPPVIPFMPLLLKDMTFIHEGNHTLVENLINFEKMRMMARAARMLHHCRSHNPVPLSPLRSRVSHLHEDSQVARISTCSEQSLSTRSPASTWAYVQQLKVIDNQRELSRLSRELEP
# Outline: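 Nucleotide exchange uses 100 nM EPAC1, 250 nM RAP1B-BODIPY-GDP and 50 uM GDP, with compounds in a concentration-titration series. After 5 min at room temperature, fluorescence (480 nm ex/540 nm em) is read every 5 min for 30 min. Data are normalized to control ATA and DMSO.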
# [10] = molecular target: Rap guanine nucleotide exchange factor 3 (Homo sapiens) (UniProt O95398); test: Confirmatory qHTS for agonist of cAMP-regulated guanine nucleotide exchange factor 3 (EPAC1) (AID 1645881);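 further: EPAC1 catalysed release of BODIPY-GDP from Rap1B seen as fluorescence loss; nearly all actives have a fitted effect of over 75% in size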
# [11] = molecular target: Rap guanine nucleotide exchange factor 4 (Homo sapiens) (UniProt Q8WZA2); test: Confirmatory qHTS for agonist of cAMP-regulated guanine nucleotide exchange factor 4 (EPAC2) (AID 1645884);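 further: nucleotide exchange releases bodipy-GDP from Rap1 and this lowers its fluorescence; nearly all actives have a fitted effect of over 65% in size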
# Rap guanine nucleotide exchange factor 4 (Homo sapiens), sequence (Q8WZA2 whole entry, looked up): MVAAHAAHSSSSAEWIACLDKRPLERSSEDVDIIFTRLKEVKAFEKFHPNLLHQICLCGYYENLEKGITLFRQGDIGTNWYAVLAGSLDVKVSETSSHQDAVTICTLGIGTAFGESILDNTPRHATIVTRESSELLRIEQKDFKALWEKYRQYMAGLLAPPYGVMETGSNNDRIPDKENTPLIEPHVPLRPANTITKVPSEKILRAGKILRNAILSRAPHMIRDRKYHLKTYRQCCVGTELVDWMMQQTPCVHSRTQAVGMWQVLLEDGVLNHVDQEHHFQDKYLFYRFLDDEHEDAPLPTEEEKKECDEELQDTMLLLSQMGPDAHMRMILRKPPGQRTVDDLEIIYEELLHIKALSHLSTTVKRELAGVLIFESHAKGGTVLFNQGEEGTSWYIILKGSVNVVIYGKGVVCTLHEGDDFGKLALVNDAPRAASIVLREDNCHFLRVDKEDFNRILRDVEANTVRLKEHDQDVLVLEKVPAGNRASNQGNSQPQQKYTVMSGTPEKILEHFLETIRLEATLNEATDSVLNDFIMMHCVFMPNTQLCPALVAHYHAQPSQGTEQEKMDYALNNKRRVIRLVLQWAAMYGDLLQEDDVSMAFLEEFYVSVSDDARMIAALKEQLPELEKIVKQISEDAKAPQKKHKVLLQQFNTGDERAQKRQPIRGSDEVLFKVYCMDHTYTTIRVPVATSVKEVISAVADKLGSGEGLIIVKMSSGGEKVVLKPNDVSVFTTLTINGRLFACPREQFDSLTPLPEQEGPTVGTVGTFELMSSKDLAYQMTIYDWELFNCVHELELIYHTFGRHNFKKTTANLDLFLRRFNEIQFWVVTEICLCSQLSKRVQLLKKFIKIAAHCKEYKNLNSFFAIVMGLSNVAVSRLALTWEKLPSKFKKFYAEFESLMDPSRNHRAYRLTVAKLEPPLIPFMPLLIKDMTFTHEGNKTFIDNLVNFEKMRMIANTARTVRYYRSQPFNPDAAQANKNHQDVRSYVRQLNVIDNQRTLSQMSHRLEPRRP
# [12] = molecular target: Rap guanine nucleotide exchange factor 4 (Homo sapiens) (UniProt Q8WZA2); test: Confirmatory qHTS for antagonist of cAMP-regulated guanine nucleotide exchange factor 4 (EPAC2) (AID 1645885); further: nearly all actives have a fitted effect of over 25% in size; further: potency means the concentration at half of the fitted maximal effect
# [13] = Stat Signaling Pathway (AID 446; active means well fitted curve in either direction with a large enough effect, not every such curve was filed as active;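 further: ME-180 cervical cancer cells given 40 pM IL-6 alongside compound; SIE-controlled beta-lactamase reporter measured as 460/530 nm FRET emission ratio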); settings: ME-180 SIE beta-lactamase reporter, IL-6 stimulated, 5 h; at 7.69 µM (top of the series) unless noted
# Outline: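 ME-180 SIE-bla cells; overnight plating; cpd + IL-6 40 pM, 5 h, 37 C; LiveBLAzer 2.5 h RT; 460/530 nm emission ratio. Normalized to 300 pM IL-6 and 125 nM JAK inhibitor controls.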
# [14] = molecular target: Glucocorticoid receptor (Homo sapiens) (UniProt P04150); test: GR-GFP Redistribution (AID 450;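 active means compounds whose dose series gives a full or clear partial fitted curve of increased nuclear translocation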; further: potency means the concentration at half of the fitted maximal effect); settings: U2OS GR-GFP nuclear translocation, laser cytometry, 2 h
# [15] = molecular target: Mitogen-activated protein kinase 10 (Mus musculus) (UniProt Q61831); test: JNK3 AlphaScreen Assay (AID 530; active means well fitted curve in either direction with a large enough effect, not every such curve was filed as active;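 further: kinase came from lysate of stimulated human HepG2 cells; signal reports phosphorylation of biotinylated GST-cJun 1-79 at Ser73 with 10 µM ATP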)
# Outline: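 Compound titrations were preincubated 15 minutes at room temperature with substrate, antibody and pre-activated JNK3-containing HepG2 lysate. Reactions were started with 10 uM ATP and stopped with EDTA-containing bead buffer for AlphaScreen detection.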
# [16] = molecular target: Cytochrome P450 3A4 (Homo sapiens) (UniProt P08684); test: qHTS Assay for Activators of Cytochrome P450 3A4 (AID 885); further: nearly all actives have a fitted effect of over 65% in size
# Cytochrome P450 3A4 (Homo sapiens), sequence (P08684 whole entry, looked up): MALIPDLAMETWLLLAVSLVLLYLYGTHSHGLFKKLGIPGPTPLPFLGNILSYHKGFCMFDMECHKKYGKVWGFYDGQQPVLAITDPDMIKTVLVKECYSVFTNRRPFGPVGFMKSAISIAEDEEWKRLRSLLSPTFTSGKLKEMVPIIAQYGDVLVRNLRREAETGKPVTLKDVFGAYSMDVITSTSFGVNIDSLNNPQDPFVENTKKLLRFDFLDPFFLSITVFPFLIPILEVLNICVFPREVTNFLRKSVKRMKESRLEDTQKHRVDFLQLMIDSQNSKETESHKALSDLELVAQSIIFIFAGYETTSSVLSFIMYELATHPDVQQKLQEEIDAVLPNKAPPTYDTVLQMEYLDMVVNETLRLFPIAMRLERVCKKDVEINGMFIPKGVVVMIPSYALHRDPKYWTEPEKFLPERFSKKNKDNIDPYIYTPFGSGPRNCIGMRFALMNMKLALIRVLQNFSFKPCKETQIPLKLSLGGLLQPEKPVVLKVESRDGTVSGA
# Outline: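 20nM CYP3A4 + 25uM Luciferin-PPXE (=KM), 200mM KPO4; cpd 10 min RT; NADPH regen, 60 min RT; stop w/ detection buffer, 20 min; luminescence. Normalized to 57 uM ketoconazole.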
# [17] = measured here: cell count channel max response
# [18] = measured here: lipid channel max response
smiles,measurement,setting,value
CC(C)=CCC1=C(O)[C@](O)(CC=C(C)C)C(=O)C(C(=O)CC(C)C)=C1O,Potency,[1],inactive
C=C(C)C(=O)OC[C@@H]1CCC[N@+]2(C)CCCCC12 (some centres not stated),Potency,[1],inactive
CCCc1c(OCC(O)COc2ccc3c(=O)cc(C(=O)O)oc3c2CCC)ccc(C(C)=O)c1O (configuration not stated),Potency,[1],inactive
COc1ccc(C(=O)N(O)c2ccccc2)cc1,Potency,[1],inactive
Cc1cn2c(=O)c3ccccc3nc2n2c(=O)c3ccccc3nc12,Potency,[1],inactive
CC1=CC(=O)OC1Cc1ccc2ccccc2n1 (configuration not stated),Potency,[1],inactive
C=C1C[C@@]23CC4C5[C@@]6(C)C[C@H](O)C[C@@]57C2[C@H](O)[C@@H]1[C@H](O)[C@H]3[C@H]7N4C6,Potency,[1],inactive
CC1CCC(C(C)[C@H]2CCC3C4CC(=O)C5C[C@@H](O)CC[C@]5(C)C4CC[C@@]32C)=NC1 (some centres not stated),Potency,[1],inactive
COc1ccc2c(c1)OC[C@H]1c3cc4c(cc3O[C@@H]21)OCO4,Potency,[1],inactive
COc1ccccc1C1OC(=O)CC1C(=O)OC[C@@H]1CCCN2CCCCC12 (some centres not stated),Potency,[1],inactive
C[C@H]1OC(=O)CC[C@@H]2[C@]1(C)CCC1[C@@]2(C)CC[C@@]2(C)C3CC(C)(C)CC[C@]3(CO)CC[C@]12C (some centres not stated),Potency,[1],inactive
COCC(=O)N1CCC2(CC1)CN(c1ccccn1)C2,Potency,[2],> 11.4 µM (inactive)
same,"activity change, negative = inhibition",[3],-0.233% (inactive)
same,Potency,[4],inactive
same,"activity change, negative = inhibition",[5],1.7% (inactive)
same,Potency,[6],> 46 µM (inactive)
same,Potency,[7],inactive
same,"activity change, negative = inhibition",[8],1.23% (inactive)
same,max response,[8]; [17],1.59%
same,max response,[8]; [18],3.63%
same,Potency,[1],inactive
same,Potency,[9],inactive
same,outcome,[10],inactive
same,outcome,[11],inactive
same,Potency,[12],inactive
COCCn1c(=O)c(CCc2ccccc2)nc2cnc(Nc3cccc(OC)c3)nc21,Potency,[2],> 11.4 µM (inactive)
same,"activity change, negative = inhibition",[3],13.2% (inactive)
same,"activity change, negative = inhibition",[5],5.55% (inactive)
same,"activity, negative = inhibition",[13],0.869% (inactive)
same,Potency,[14],> 9.22 µM (inactive)
same,Potency,[6],> 46 µM (inactive)
same,outcome,[15],inactive
same,"activity change, negative = inhibition",[8],-3.18% (inactive)
same,max response,[8]; [17],22%
same,max response,[8]; [18],18.9%
same,Potency,[1],inactive
same,Potency,[9],inactive
same,outcome,[10],inactive
same,outcome,[11],inactive
same,Potency,[12],inactive
COc1c2c(cc3c1C(CC(=O)c1c(O)c(OC)c4occc4c1OC)[N+](C)(C)CC3)OCO2 (configuration not stated),Potency,[1],inactive
C=C[C@]1(C)Cc2occ(C)c2C[C@H]1C(=C)C(=O)O,Potency,[1],inactive
COc1ccc(/C(=C\C(=O)O)c2nccc3cc(OC)c(OC)cc23)cc1OC,Potency,[1],inactive
COc1cc(O)c2c(=O)cc(C)oc2c1CC=C(C)C,Potency,[16],inactive
same,"activity change, negative = inhibition",[8],15% (inactive)
same,max response,[8]; [17],7.83%
same,max response,[8]; [18],11.5%
same,Potency,[1],inactive
same,Potency,[9],inactive
same,outcome,[10],inactive
same,outcome,[11],inactive
same,Potency,[12],22.1 µM (active)
COCC(=O)N1CCC2(CC1)CCN(C(=O)Nc1cccc(C#N)c1)CC2,Potency,[2],> 11.4 µM (inactive)
same,"activity change, negative = inhibition",[3],-4.8% (inactive)
same,Potency,[4],inactive
same,"activity change, negative = inhibition",[5],-11.9% (inactive)
same,"activity, negative = inhibition",[13],-4.23% (inactive)
same,Potency,[6],> 46 µM (inactive)
same,outcome,[15],inactive
same,Potency,[7],inactive
same,"activity change, negative = inhibition",[8],1.13% (inactive)
same,max response,[8]; [17],4.68%
same,max response,[8]; [18],4.41%
same,Potency,[1],inactive
same,Potency,[9],inactive
same,outcome,[10],inactive
same,outcome,[11],inactive
same,Potency,[12],inactive
O=C(c1cc(C(F)(F)F)cc(C(F)(F)F)c1)N1CCC2(CCCN(Cc3nccs3)C2)CC1,Potency,[2],> 11.4 µM (inactive)
same,"activity change, negative = inhibition",[3],-11.4% (inactive)
same,Potency,[4],inactive
same,"activity, negative = inhibition",[13],-17.2% (inactive)
same,Potency,[6],> 46 µM (inactive)
same,outcome,[15],inactive
same,Potency,[7],inactive
same,Potency,[16],inactive
same,"activity change, negative = inhibition",[8],-19.9% (inactive)
same,max response,[8]; [17],17.8%
same,max response,[8]; [18],-1.38%
same,Potency,[1],inactive
same,outcome,[10],inactive
same,outcome,[11],inactive
